{"source": "the supplement of paper PMC3334620", "note": "Over roughly 33,000 sequences, “E-score (-0.5 to 0.5)” has its median near -0.012; the highest 2% begin near 0.29. Shown is part of a subset that was picked to be rich in the highest values."}
{"target": "T1, Ybr033w (UniProt P38073)", "T1 sequence": "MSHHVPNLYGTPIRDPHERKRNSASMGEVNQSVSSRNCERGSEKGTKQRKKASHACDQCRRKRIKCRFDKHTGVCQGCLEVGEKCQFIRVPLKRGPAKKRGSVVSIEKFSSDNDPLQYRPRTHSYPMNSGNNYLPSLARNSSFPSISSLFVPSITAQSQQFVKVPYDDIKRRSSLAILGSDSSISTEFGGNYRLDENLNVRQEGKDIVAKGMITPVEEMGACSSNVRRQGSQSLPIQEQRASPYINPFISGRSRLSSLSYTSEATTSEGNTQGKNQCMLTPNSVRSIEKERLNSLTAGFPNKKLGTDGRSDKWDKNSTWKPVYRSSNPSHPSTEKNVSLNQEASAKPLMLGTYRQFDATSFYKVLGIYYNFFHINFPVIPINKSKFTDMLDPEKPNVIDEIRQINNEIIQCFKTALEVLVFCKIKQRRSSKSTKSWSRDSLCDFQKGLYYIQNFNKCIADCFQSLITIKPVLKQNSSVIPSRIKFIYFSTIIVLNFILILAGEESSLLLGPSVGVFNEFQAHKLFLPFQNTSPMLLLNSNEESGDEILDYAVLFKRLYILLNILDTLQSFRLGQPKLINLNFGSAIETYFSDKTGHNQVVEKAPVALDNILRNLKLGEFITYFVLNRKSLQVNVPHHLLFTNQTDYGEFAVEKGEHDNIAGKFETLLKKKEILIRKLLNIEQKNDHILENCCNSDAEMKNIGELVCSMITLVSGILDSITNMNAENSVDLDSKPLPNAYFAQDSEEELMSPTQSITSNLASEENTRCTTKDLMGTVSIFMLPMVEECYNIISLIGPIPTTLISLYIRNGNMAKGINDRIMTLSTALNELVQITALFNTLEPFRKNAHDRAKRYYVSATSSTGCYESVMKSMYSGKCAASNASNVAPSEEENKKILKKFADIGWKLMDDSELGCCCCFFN", "test": "PBM E-score (8-mer binding enrichment) (E-score (-0.5 to 0.5)); higher = stronger / more preferred TF binding", "conditions": "protein concentration: 200 nM; construct: GST-full length", "description": "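Universal 'all 10-mer' protein binding microarrays (Agilent AMADID 015681) probed with GST-tagged S. cerevisiae TFs (full-length or DBD) made by in vitro transcription/translation (PURExpress), about 100-200 nM. Bound TF was detected with fluorescent anti-GST. Each ungapped 8-mer (which stands for itself and its reverse complement) is scored by the PBM enrichment score (E-score), a modified Wilcoxon-Mann-Whitney statistic from -0.5 to +0.5, computed with the Universal PBM Analysis Suite. Scale: above 0.35 generally sequence-specific binding.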"}
{"sequence": "CAACTATG", "PBM E-score": 0.102}
{"sequence": "AAAGAGAC", "PBM E-score": -0.0019}
{"sequence": "ATAGCGCA", "PBM E-score": 0.0412}
{"sequence": "ATTAACAC", "PBM E-score": 0.368}
{"sequence": "CAGGTCGA", "PBM E-score": 0.141}
{"sequence": "TAGGCTGA", "PBM E-score": -0.0515}
{"sequence": "AAAATCAA", "PBM E-score": 0.221}
{"sequence": "CGAGTGCC", "PBM E-score": -0.198}
{"sequence": "ACCTTTTA", "PBM E-score": -0.0294}
{"sequence": "ACAATTAT", "PBM E-score": 0.328}
{"sequence": "GTCTATTA", "PBM E-score": -0.0198}
{"sequence": "GGATATTA", "PBM E-score": 0.144}
{"sequence": "ATAATATC", "PBM E-score": 0.28}
{"sequence": "AATAATAA", "PBM E-score": 0.399}
{"sequence": "ATCTTCCC", "PBM E-score": 0.121}
{"sequence": "CAAAAAAA", "PBM E-score": 0.293}
{"sequence": "ACCTTGAA", "PBM E-score": 0.102}
{"sequence": "CTATTGAG", "PBM E-score": -0.0501}
{"sequence": "CATGATCC", "PBM E-score": 0.0454}
{"sequence": "GCTATTAC", "PBM E-score": -0.0504}
{"sequence": "ATAGTTCC", "PBM E-score": 0.25}
{"sequence": "GGATAATA", "PBM E-score": 0.349}
{"sequence": "TTGGGAAA", "PBM E-score": 0.294}
{"sequence": "TATGGCAA", "PBM E-score": -0.151}
{"sequence": "AAAACTTC", "PBM E-score": 0.176}
{"sequence": "ATTCGAGA", "PBM E-score": 0.023}
{"sequence": "AATTAAAA", "PBM E-score": 0.112}
{"sequence": "CACTTTTC", "PBM E-score": 0.255}
{"sequence": "TGGGGAAA", "PBM E-score": 0.0688}
{"sequence": "AATTACTC", "PBM E-score": 0.328}
{"sequence": "ATATCTTA", "PBM E-score": 0.281}
{"sequence": "CTAATTTC", "PBM E-score": 0.181}
{"sequence": "ATGATCCC", "PBM E-score": 0.244}
{"sequence": "GTAATTAA", "PBM E-score": 0.105}
{"sequence": "GGGTAAGA", "PBM E-score": -0.154}
{"sequence": "GTGATAAA", "PBM E-score": 0.102}
{"sequence": "ACGGATCA", "PBM E-score": 0.236}
{"sequence": "TCGGAACA", "PBM E-score": 0.387}
{"sequence": "GATGCTAC", "PBM E-score": 0.0488}
{"sequence": "ATGTGTTA", "PBM E-score": 0.163}
{"sequence": "AAATATCA", "PBM E-score": 0.252}
{"sequence": "AAGGGAGA", "PBM E-score": -0.166}
{"sequence": "CTGATAAG", "PBM E-score": 0.126}
{"sequence": "CAGAGCGA", "PBM E-score": 0.105}
{"sequence": "AGTTGCGG", "PBM E-score": 0.0698}
{"sequence": "TTTAAAAA", "PBM E-score": 0.149}
{"sequence": "AAAGATCA", "PBM E-score": 0.173}
{"sequence": "GGTTGCAC", "PBM E-score": -0.131}
{"sequence": "GGAAAATA", "PBM E-score": 0.414}
{"sequence": "AATCTTCG", "PBM E-score": 0.0477}
{"sequence": "CGCCGCAC", "PBM E-score": -0.233}
{"sequence": "CAAATAGG", "PBM E-score": 0.00709}
{"sequence": "AGTACAAG", "PBM E-score": 0.0813}
{"sequence": "ATTTACAG", "PBM E-score": 0.149}
{"sequence": "AGACTAGC", "PBM E-score": -0.208}
{"sequence": "CCACAAAC", "PBM E-score": 0.077}
{"sequence": "AAACAAAC", "PBM E-score": 0.229}
{"sequence": "ACATGATA", "PBM E-score": 0.32}
{"sequence": "CGTTCTAG", "PBM E-score": -0.0499}
{"sequence": "CCAGATCG", "PBM E-score": -0.0568}
{"sequence": "GGATCAAA", "PBM E-score": 0.367}
{"sequence": "TGCTACCA", "PBM E-score": -0.0533}
{"sequence": "AGGAACAT", "PBM E-score": 0.399}
{"sequence": "GCCGGAAA", "PBM E-score": 0.302}
{"sequence": "CAATTTAA", "PBM E-score": 0.27}
{"sequence": "GAAAACAA", "PBM E-score": 0.115}
{"sequence": "GAATTCTA", "PBM E-score": 0.176}
{"sequence": "GATTTTTA", "PBM E-score": 0.209}
{"sequence": "ACCTACAG", "PBM E-score": 0.0954}
{"sequence": "AATAAATG", "PBM E-score": 0.194}
{"sequence": "GATATTAA", "PBM E-score": 0.251}
{"sequence": "AAAATAGT", "PBM E-score": 0.225}
{"sequence": "CAAAAATA", "PBM E-score": 0.316}
{"sequence": "ACGATACA", "PBM E-score": 0.0132}
{"sequence": "AACAAAAT", "PBM E-score": 0.291}
{"sequence": "CCGGAAAA", "PBM E-score": 0.44}
{"sequence": "AAGTCCAC", "PBM E-score": -0.0692}
{"sequence": "AGGAACAA", "PBM E-score": 0.402}
{"sequence": "ATTTATTG", "PBM E-score": 0.0954}
{"sequence": "ATTCGGAA", "PBM E-score": 0.269}
{"sequence": "GTATAAAC", "PBM E-score": 0.158}
{"sequence": "ATTAACTC", "PBM E-score": 0.291}
{"sequence": "AAGTCTAT", "PBM E-score": -0.00931}
{"sequence": "CTAATATA", "PBM E-score": 0.297}
{"sequence": "GCGCGAGC", "PBM E-score": -0.21}
{"sequence": "ATGATCCA", "PBM E-score": 0.162}
{"sequence": "ATTGAAAG", "PBM E-score": 0.111}
